Test results from ChEMBL document CHEMBL4513146, “CO-ADD screening of Karazin Kharkiv National University (Ukraine) compounds”.
Entries with a potency or affinity are not part of this list.

How the values were obtained:
Klebsiella pneumoniae = conditions: Concentration 32 ug.mL-1;; ASSAY_TEST Inhibition of Bacterial Growth; detection method Absorption (OD600); MEDIA CAMHB; plate type 384well; NBS; CORNING #3640; time 18 hr
Candida albicans = conditions: Concentration 32 ug.mL-1; ASSAY_TEST Inhibition of Fungal Growth; detection method Absorption (OD530)
Cryptococcus neoformans = conditions: Concentration 32 ug.mL-1; ASSAY_TEST Inhibition of Fungal Growth; detection method Resazurin; Absorption (OD600-OD570); plate type 384well; NBS; CORNING #3640

Row | Compound | Inhibition (Klebsiella pneumoniae) [%] | Inhibition (Candida albicans) [%] | Inhibition (Cryptococcus neoformans) [%]
1 | Cc1cccc(Oc2nccn3c(=O)n(CC(=O)Nc4ccccc4C(F)(F)F)nc23)c1C | 10.49 | -0.97 | -7.67
2 | CC(=O)c1ccc(NC(=O)Cn2nc3c(Sc4ccc(C)cc4C)nccn3c2=O)cc1 | -3.02 | 1.94 | -20.51
3 | CCOc1ccc(NC(=O)Cn2nc3c(Sc4ccc(C)cc4C)nccn3c2=O)cc1 | 3.27 | 6.36 | -11.66
4 | O=C(Cn1nc2c(N3CCOCC3)nccn2c1=O)Nc1ccc(Br)cc1F | 9.99 | 1.73 | -5.04
5 | COc1cccc(-n2ccn3c(SCC(=O)c4ccc(F)cc4)nnc3c2=O)c1 | 12.25 | 2.59 | -11.08
6 | Cc1ccc(N(Cc2cc(F)cc(F)c2)S(=O)(=O)c2cccn3c(C)nnc23)cc1 | 11.68 | 5.37 | -9.88
7 | O=C(CSc1nnc2c(=O)n(-c3ccccc3)ccn12)Nc1cccc(Cl)c1 | 1.21 | -0.19 | -20.21
8 | COc1ccc(CCn2c(=O)c3sccc3n3c(=O)n(Cc4c(F)cccc4Cl)nc23)cc1OC | 4.92 | -1.61 | -23.43
9 | COc1ccc(N(Cc2ccc(F)cc2)S(=O)(=O)c2ccc3nncn3c2)cc1 | 12.52 | 2.69 | 2.37
10 | COc1ccc(-c2cc3c4nn(CC(=O)Nc5cccc(C(C)=O)c5)c(=O)n4ccn3n2)cc1 | 3.99 | 4.25 | -13.63
11 | COc1ccc(N(Cc2cccc(F)c2)S(=O)(=O)c2ccc3nncn3c2)cc1 | 25.01 | 3.57 | -1.54
12 | COc1ccc(CN(c2ccc(F)cc2)S(=O)(=O)c2cccn3cnnc23)cc1F | 9.98 | 3.76 | -9.79
13 | COC(=O)c1ccccc1NC(=O)Cn1nc2c3cc(-c4ccc(OC)cc4)nn3ccn2c1=O | 20.11 | 0.77 | -26.84
14 | Cc1ccc(-n2ccn3c(=O)n(Cc4c(F)cccc4Cl)nc3c2=O)cc1C | 16.81 | 1.02 | -16.44
15 | Cc1nnc2ccc(S(=O)(=O)N(Cc3cccc(F)c3)c3ccc(Cl)cc3)cn12 | 10.33 | -0.68 | -10.1
16 | COc1cccc(CN(c2ccc(F)cc2)S(=O)(=O)c2ccc3nnc(C)n3c2)c1 | 7.98 | -0.17 | -13.2
17 | COC(=O)c1cccc(NC(=O)Cn2nc3c(N4CCC(C)CC4)nccn3c2=O)c1 | 5.33 | 2.15 | -12.99
18 | Cc1cccc(NC(=O)CSc2nnc3c4cc(-c5ccc(F)cc5)nn4ccn23)c1C | 0.2 | 1.75 | -21.34
19 | CCCN(C)c1nccn2c(=O)n(CC(=O)Nc3cccc(Cl)c3F)nc12 | 7.25 | 0.78 | -6.38
20 | Cc1ccccc1CN(c1ccc(C(C)C)cc1)S(=O)(=O)c1cccn2c(C)nnc12 | 8.89 | 4.49 | -10.58
21 | O=C(Cn1nc2c(SC3CCCCC3)nccn2c1=O)Nc1cccc(Cl)c1 | -2.02 | 27.21 | -17.97
22 | Cc1cc(F)ccc1NC(=O)Cn1nc2c(SCc3ccc(Cl)cc3)nccn2c1=O | 8.05 | 13.65 | -20.69
23 | Cc1ccc(-c2cc3c4nn(CC(=O)Nc5ccc(Cl)cc5)c(=O)n4ccn3n2)cc1C | -7.29 | 11.19 | -17.93
24 | Cc1cccc(NC(=O)Cn2nc3ccc(-c4ccccc4)nn3c2=O)c1 | 6.7 | 4.41 | -14.95
25 | CCOc1ccc(N(Cc2cccc(F)c2)S(=O)(=O)c2ccc3nncn3c2)cc1 | 6.73 | 1.76 | -4.27
26 | O=C(Cn1nc2c(N3CCOCC3)nc3ccccc3n2c1=O)Nc1ccccc1Br | 11.27 | 1.17 | -27.52
27 | Cc1ccc(NC(=O)CSc2nnc3ccc(C(=O)Nc4cccc(F)c4)cn23)cc1F | 6.03 | -0.33 | -4.6
28 | COc1ccc(OC)c(NC(=O)Cn2nc3ccc(SCc4ccc(Cl)cc4)nn3c2=O)c1 | 2.51 | 9.63 | -22.41
